Most compounds without a hit are left out; they make up all but 0.51% or so of the library.
FMDV Renilla = antivirals against foot and mouth disease virus replicon; FMDV replicon cells, Renilla luciferase signal; Potency, µM (series often up to 57.5 µM), for inactives: at the top dose activity change, negative = inhibition, actives largely listed as inhibitors; actives 0.32% (n = 120,000); AID 1745857; further: nearly all actives have a fitted effect of over 55% in size
FMDV antiviral = FMDV antiviral activity by firefly signal | FMDV antiviral cell assay, firefly luciferase signal | Potency, µM (series often up to 57.5 µM), for the others: top-dose activity change, negative = inhibition, actives largely listed as inhibitors | actives 0.23% (n = 120,000) | AID 1745856; further: nearly all actives have a fitted effect of over 60% in size
* marks the source's active call; other numbers are inactive results; ? = inconclusive; [ ] = another dose, or the depositor's remark. The call rests on the fitted dose curve. On the % scale 0 is the no-effect control and ±100 the full control effect; potency means the concentration at half of the fitted maximal effect.

SMILES	FMDV Renilla	FMDV antiviral
O=C(Cc1ccccc1)NCCNC(=O)c1cc(=O)[nH]c2ccccc12	-8.9%	-11.3%
O=C(Nc1cccc(Br)c1)Nc1ccc2c(c1)N(C(=O)c1ccccc1)CC2	14.1µM*	?
CC(C)NC(=O)NCc1c(-n2cccc2)sc2c1CCN(C)C2	-5.6%	-3.4%
O=C(O)CCCCCN1C(=O)CC(c2ccccc2)CC1=O	-8.7%	2.5%
CCN(CC)CCCNC(=O)c1nc(-c2cccc3[nH]ccc23)no1	4.0%	0.4%
Cc1ccc2nc(C)c(C(=O)NCCCOCC(C)C)cc2c1	-10.1%	-13.2%
O=C(Nc1ccncc1)c1ccc(-c2ccccc2)cc1	3.16µM*	-10.7%
Cc1cc(C(O)(C(F)(F)F)C(F)(F)F)cc(C)c1OC(=O)c1ccccc1F	-30.0%	44.0%
O=c1[nH]nc(-c2ccco2)c2c1Nc1nnnn1C2c1ccccc1Cl (configuration not stated)	0.0%	44.3%
Cc1ccc(SCCn2cc(S(=O)(=O)N3CCCC3)ccc2=O)cc1	-20.8%	-20.1%
O=C(CSc1nnnn1C1CC1)c1c[nH]c2ccccc12	1.9%	123.3%
O=C(Nc1cc(=O)[nH]c2nc(CCc3ccccc3)nn12)c1ccccc1Cl	-3.0%	10.8%
CCC1CN(C(=O)N2CCC(C(=O)N3CCN(c4cccc(C)c4C)CC3)CC2)c2ccccc2O1 (configuration not stated)	28.2µM*	?
CCC(C)n1nnc2cc(S(=O)(=O)N3CCC(C(=O)Nc4ccccc4OC)CC3)ccc21 (configuration not stated)	6.4%	-7.6%
CCC1CN(C(=O)N2CCC(C(=O)NCc3ccccc3C)CC2)c2ccccc2O1 (configuration not stated)	17.3%	-13.7%
CCOC(=O)c1sc(Nc2ccc(C(C)=O)cc2)nc1C(F)(F)F	0.1%	160.7%
COC(=O)c1c(C)[nH]c(-c2cccc(OC)c2)c1C1C(=O)Nc2ccc(F)cc21 (configuration not stated)	184.6%	26.9%
COc1ccc(Cc2nc(C)c(-c3ccccc3)s2)cc1OC	10µM*	?
CC(C)NC(=O)/C(C#N)=C\c1ccc(O)cc1	7.8%	79.3%
O=C(COC(=O)CCSc1ccccc1Cl)Nc1ncc(Cl)cc1Cl	-10.5%	-0.6%
CCc1nc(NCc2ccncc2)c(C#N)c2c1CCCC2	?	7.08µM*
CC(C)CCC(C)NC(=O)c1ccc(CN2CCCC2=O)cc1 (configuration not stated)	4.5%	96.7%
Cc1ccccc1-c1nc2ccc(NC(=O)C3CC3)cc2o1	8.9%	234.4%
CCOc1ccccc1-c1cc(C(=O)O)c2ccccc2n1	-5.6%	18.3%
Cc1cccc(-n2nnnc2C2(N3CCCC3)CCCC2)c1	16.3%	-4.2%
SMILES	FMDV Renilla	FMDV antiviral
C=CCNc1nc2c(c(=O)n(C)c(=O)n2C)n1CC(O)COc1ccc(OC)cc1 (configuration not stated)	22.4µM*	?
COc1cc(NC(=O)Nc2ccc3nc(N4CCOCC4)cc(C)c3c2)cc(OC)c1OC	5.1%	18.7%
Cc1cc(C)cc(NC(=O)C2CCCN2S(=O)(=O)c2ccc3c(c2)CCCC(=O)N3)c1 (configuration not stated)	?	-29.5%
C=C(COC(C)=O)C1Cc2c(ccc3c2OC2COc4cc(OC)c(OC)cc4C2C3=O)O1 (configuration not stated)	0.199µM*	?
COC(=O)CC(NC(=O)c1cccc(CS(C)(=O)=O)c1)c1ccc(F)cc1 (configuration not stated)	-2.8%	-6.2%
COc1ccc(-c2nc(C)c(-c3ccccc3)s2)cc1	24.8%	267.4%
Cc1csc(NC(=O)c2ccc(Oc3ccc(Br)cc3)nc2)n1	12.6µM*	?
CC(=O)c1c(C)[nH]c(C(=O)OC(C)c2nc(-c3ccccc3)no2)c1C (configuration not stated)	28.2µM*	?
Cc1cccc(OCCCn2cnc3c2c(=O)n(C)c(=O)n3C)c1	-19.8%	-8.1%
CCc1ccccc1NC(=O)Nc1cn(CC(C)C)c(=O)c2ccccc12	-13.1%	-13.6%
Cc1cc(Nc2ccccc2)nc(Nc2ccc(NC(=O)c3ccc(Cl)cc3)cc2)n1	12.6µM*	14.1µM*
Cn1c(=O)c2c(ncn2Cc2cccc(OCC(F)(F)F)c2)n(C)c1=O	4.47µM*	7.08µM*
CCCCCCCCCCCCCCCC[N+](C)(C)C	-16.3%	-27.4%
N#C/C(=C\c1ccc(-c2cccc(C(=O)O)c2)o1)c1nc2ccccc2[nH]1	114.2%	61.5%
CCc1cc2c(=O)c(Oc3ccc(I)cc3)c(C(F)(F)F)oc2cc1OC(=O)c1ccc(Br)cc1	12.1%	6.1%
CCc1c(C)sc2c1CCN(Cc1ccccc1)C2c1ccccc1 (configuration not stated)	12.6µM*	?
CSc1nc2c(c(=O)n(C)c(=O)n2C)n1Cc1cccc2ccccc12	14.1µM*	15.8µM*
